From PubChem BioAssay (Tox21)
“And” between values parts separate entries of the source, which are not always exact repeats. Equal entries are not always repeated. Records with an inconclusive call do not appear. The source made the active and inactive calls. Calls come from the whole dose curve; as a rule, active = well fitted inhibition curve with a large enough effect in the signal ratio in the repeat runs; inconclusive = weak or mixed curves, or effect the other way; inactive = flat fitted curve, though single readings scatter; the % refers to the signal ratio.

Assay: qHTS assay for small molecule disruptors of the mitochondrial membrane potential (AID 720635)
Details: HepG2 mitochondrial membrane potential, Mito-MPS dye ratio; series mostly up to 83.2 µM; ratio activity, negative = MMP loss: at the top concentration
Text: U.S. Tox21 Program National Center for Advancing Translational Sciences [NCATS] NIH Chemical Genomics Center [NCGC] U.S. Environmental Protection Agency [EPA] National Institutes of Environmental Health Sciences [NIEHS] National Toxicology Program [NTP] U.S. Food and Drug Administration [FDA] Tox21 Assay Overview: Mitochondrial membrane potential (MMP), one of the parameters for mitochondrial function, is generated by mitochondrial electron transport chain that creates an electrochemical gradient by a series of redox reactions. This gradient drives the synthesis of ATP, a crucial molecule for various cellular processes. Measuring MMP in living cells is commonly used to assess the effect of chemicals on mitochondrial function. […] The dye accumulates in the mitochondria of healthy cells as aggregates, with red fluorescence. The mitochondrial potential collapses and the dye can no longer accumulate in the mitochondria and remains in the cytoplasm in monomers, with green fluorescence.
Tox21 Assay Protocol Summary: 2,000 HepG2 cells in 5 uL/well were dispensed into black, clear-bottom 1536-well plates using a Multidrop Combi (Thermo Scientific) dispenser. The assay plates were incubated overnight at 37C to allow cells to attach to the wells, followed by the transfer of 23 nL compound or DMSO vehicle by a pin tool (Kalypsys). The plates were incubated for 1 hr at 37C and 5% CO2, followed by the addition of 5 uL of 2X Mito-MPS dye (BD Biosciences) into each well using Flying Reagent Dispenser (Aurora Discovery) and then following 30 min incubation at 37C. Fluorescence intensity (490nm excitation and 535nm emission for monomers; and 540nm excitation and 590nm emissions for aggregates) was measured using an Envision plate reader.
% is set by controls: 0 for no effect and ±100 for the full control effect; potency is the fitted concentration of half-maximal effect.

SMILES	Potency	ratio activity, negative = MMP loss
O=Nc1ccc(NO)cc1	50.5 µM (active)	–
C[n+]1c2cc(N)ccc2cc2ccc(N)cc21 (tested in a mixture with another compound)	0.668 µM (active)	–
COc1cc(C(=O)NS(=O)(=O)c2ccccc2C)ccc1Cc1cn(C)c2ccc(NC(=O)OC3CCCC3)cc12	9.44 µM (active)	–
CN1[C@@H]2CC[C@H]1CC(OC(=O)C(CO)c1ccccc1)C2 (stereo not given in full)	inactive	–
CC(NCCC(c1ccccc1)c1ccccc1)c1ccccc1 (stereo not given)	8.8 µM (active)	–
CCc1ccc(O)c(C(C)(C)C)c1	8.63 µM (active)	–
CCOC(=O)C1=C(C)NC(C)=C(C(=O)OCC)C1c1ccccc1/C=C/C(=O)OC(C)(C)C	10.6 µM (active)	–
O=C(O)CCn1c2c(c3ccccc31)C[C@H](NS(=O)(=O)c1ccc(F)cc1)CC2	–	13.9% (inactive)
CCC(C)c1cc([N+](=O)[O-])cc([N+](=O)[O-])c1OC(=O)OC(C)C (stereo not given)	3.06 µM (active)	–
NCCCCCCNCCCCCCN	–	11.3% (inactive)
O=C(Nc1ccc(Cl)cc1)Nc1ccc(Cl)c(C(F)(F)F)c1	0.596 µM (active)	–
CC(C)(C)CC(C)(C)c1ccccc1O	2.18 µM (active)	–
CCCCOc1ccc(C(=O)CCN2CCCCC2)cc1	–	17.5% [at 39.1 µM] (inactive)
C[C@@H]1CC[C@H]2C(C)(C)[C@H]3C[C@@]12CC[C@@]3(C)O	61 µM (active)	–
COC(=O)[C@]1(C)CCC[C@@]2(C)[C@H]1CC=C1C=C(C(C)C)CC[C@@H]12	54.5 µM (active)	–
Brc1ccccc1-c1ccccc1	51.6 µM (active)	–
C/C=C/C=N/NC(=O)c1ccncc1	–	10.1% (inactive)
Cc1cc2c(C(C)C)c(O)c(O)c(C=O)c2c(O)c1-c1c(C)cc2c(C(C)C)c(O)c(O)c(C=O)c2c1O	11.9 µM (active)	–
CCCN(CCc1cccs1)[C@H]1CCc2c(O)cccc2C1	24.8 µM (active)	–
O=C(Oc1ccccc1)c1cccc(C(=O)Oc2ccccc2)c1	32.3 µM (active)	–

SMILES	Potency	ratio activity, negative = MMP loss
CCNc1nc(NC(C)CC)nc(OC)n1 (stereo not given)	–	-24.5% (inactive)
C/C=C/C(=O)Oc1c(CCCCCC(C)C)cc([N+](=O)[O-])cc1[N+](=O)[O-]	0.109 µM (active)	–
C=CC(=O)OCCOCC(CC)(COCCOC(=O)C=C)COCCOC(=O)C=C	–	-13.6% [at 95.3 µM] (inactive)
O=C1NCN(c2ccccc2)C12CCN(CCCC(c1ccc(F)cc1)c1ccc(F)cc1)CC2	19.7 µM (active)	–
CC(=O)Oc1ccc(C2(c3ccc(OC(C)=O)cc3)Oc3ccccc3NC2=O)cc1	23.7 µM (active)	–
[O]=[Zr]	–	-19.9% (inactive)
CCN=C1C=CC(=C(c2ccc(N(CC)CC)cc2)c2ccc(N(CC)CC)cc2)c2ccccc21	0.0076 µM (active)	–
CC(C)(C)c1cc(/C=C2\SC(=N)NC2=O)cc(C(C)(C)C)c1O	12.2 µM (active)	–
CC1(C)C(=O)N(Br)C(=O)N1Br	–	26.3% (inactive)
c1ccc(Nc2cccc3ccccc23)cc1	43.8 µM (active) and 43.3 µM (active)	–
O=C1OC(=O)c2cccc3cccc1c23	2.76 µM (active)	–
Nc1ccc2cc3ccc(N)cc3nc2c1	2.66 µM (active) and 1.22 µM (active)	–
C[C@]12CC[C@H]3C(=CCc4cc(O)ccc43)[C@@H]1CCC2=O	19.3 µM (active)	–
Cc1occc1SSc1ccoc1C	–	-20.3% (inactive)
CC(C)(c1cc(Br)c(O)c(Br)c1)c1cc(Br)c(O)c(Br)c1	4.84 µM (active) and 7.67 µM (active) and 1.83 µM (active)	–
Cc1cccc(Br)c1	–	14.8% [at 95.3 µM] (inactive)
CC(C)c1ccc(O)c(C(C)C)c1	15.4 µM (active)	–
CC(C)=C1CC[C@@H](C)CC1=O	–	6.61% (inactive)
O=C1NC2CCCCN2C12CCN(CCCN1c3ccccc3CCc3ccc(Cl)cc31)CC2 (stereo not given)	–	19.3% (inactive)
Cc1c(C(=O)O)cccc1[N+](=O)[O-]	–	22.3% [at 95.3 µM] (inactive)
